Test results reported in the supplement of paper PMC8975748.
Structures can show the parent of a compound that is named as a salt.

Each compound was assayed on Saccharomyces cerevisiae BY4741 SeMeCo community (assay: z-score of subpopulation abundance vs DMSO median, subpopulation auxotrophic for LUM; higher = larger share of this subpopulation than in DMSO controls). Conditions: 10 µM; 24 h; SM minimal medium; subpopulation (auxotrophy): LUM.
In short: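 Four plasmids, each restoring a single auxotrophy and encoding a distinct fluorescent protein, were carried by a Saccharomyces cerevisiae BY4741 community. After overnight growth to OD600 1.0 and dilution to 0.3, 70 µl per well was grown for 24 h in minimal SM medium on 384-well plates acoustically predosed with library drugs at 10 µM final. Following paraformaldehyde fixation, automated confocal microscopy was used, with single-auxotroph fluorescent strains defining thresholds and autofluorescence correction. Subpopulation abundance was then scored as a z-score against the vehicle-well median.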

Compound | z-score of subpopulation abundance
COc1cc(Cc2cnc(N)nc2N)cc(OC)c1OC [Trimethoprim] | 0.27
OCCN1CCN(CCCN2c3ccccc3Sc3ccc(C(F)(F)F)cc32)CC1 [Fluphenazine dihydrochloride] | 0.9
CC(C)c1c(C(=O)Nc2ccccc2)c(-c2ccccc2)c(-c2ccc(F)cc2)n1CC[C@@H](O)C[C@@H](O)CC(=O)O [Atorvastatin] | 0.92
COc1ccc(C2CNC(=O)C2)cc1OC1CCCC1 (configuration not stated) [Rolipram] | -0.59
NNc1nncc2ccccc12 [Hydralazine HCl] | -0.97
COCCOC(=O)C1=C(C)NC(C)=C(C(=O)OC(C)C)C1c1cccc([N+](=O)[O-])c1 (configuration not stated) [Nimodipine] | 0.35
CCOC(=O)C1=C(C)NC(C)=C(C(=O)OC)C1c1cccc([N+](=O)[O-])c1 (configuration not stated) [Nitrendipine] | -1.36
CCCN[C@H]1CCc2nc(N)sc2C1 [Pramipexole dihydrochloride] | -0.25
Cc1cc(C)nc(NS(=O)(=O)c2ccc(N)cc2)n1 [Sulfamethazine] | -0.16
CC[C@H](C)C(=O)O[C@H]1C[C@@H](C)C=C2C=C[C@H](C)[C@H](CC[C@@H]3C[C@@H](O)CC(=O)O3)[C@H]21 [Lovastatin] | 0.48
CN1[C@@H]2CC[C@H]1C[C@@H](OC(c1ccccc1)c1ccccc1)C2 [Benztropine mesylate] | -0.36
CO/N=C(\C(=O)N[C@@H]1C(=O)N2C(C(=O)O)=C(CSc3nnnn3C)CS[C@H]12)c1csc(N)n1 [Cefmenoxime hydrochloride] | -0.46
